Measured values taken from PubChem BioAssay AID1159580 (chemical genetic matrix, 2015).
Several values for one entry are separate records, joined by “and”; a condition that tells them apart may be missing. Equal values may be shown once. Out of some 5,500 compounds screened, about 2,000 (36%) were called active. Another 18% or so got no clear call; they are omitted. Rule as the data show it: active = normalized growth mostly below about 0.91 (no sharp cut-off); inconclusive = no clear call, values can overlap the other calls; inactive = mostly above about 0.92. The list shows a part of the results.

Test: chemical genetic growth profiling, strain panel (AID 1159580);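 also: tested at 20 µM; growth read once vehicle control cultures reached saturation at 30 °C; 1 = growth at the plate median or of vehicle wells; lower values mean less growth of the strain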
Conditions: S. cerevisiae deletion strains, growth OD

Measured: normalized growth

C=C1c2cccc(O)c2C(O)=C2C(=O)[C@]3(O)C(O)=C(C(N)=O)C(=O)[C@@H](N(C)C)[C@@H]3[C@@H](O)[C@H]12
inactive: locus YAL013W, strain DEP1, hits give low values 0.997 | locus YAL021C, strain ccr4, hits give low values 1.02 | locus YAL026C, strain drs2, hits give low values 1.01 | locus YAL030W, strain snc1, hits give low values 1.01 | locus YBL061C, strain skt5, hits give low values 1.01 | locus YBR009C, strain hhf1, hits give low values 1 | locus YBR021W, strain FUR4, hits give low values 1.01 | locus YBR023C, strain chs3, hits give low values 1 | locus YBR171W, strain sec66, hits give low values 1.02 | locus YBR229C, strain ROT2, hits give low values 0.987 | locus YBR231C, strain swc5, hits give low values 1.02 | locus YBR279W, strain paf1, hits give low values 1.01 | locus YCL011C, strain gbp2, hits give low values 1.01 | locus YCL016C, strain dcc1, hits give low values 1.02 | locus YCL029C, strain bik1, hits give low values 0.965 | locus YCL061C, strain MRC1, hits give low values 1.02 | locus YCL069W, strain vba3, hits give low values 1.01 | locus YCR088W, strain abp1, hits give low values 0.997 | locus YDL005C, strain med2, hits give low values 1.02 | locus YDL035C, strain GPR1, hits give low values 0.98 | locus YDL040C, strain nat1, hits give low values 1.02 | locus YDL074C, strain BRE1, hits give low values 0.962 | locus YDL101C, strain DUN1, hits give low values 0.978 | locus YDL134C, strain PPH21, hits give low values 1.01 | locus YDL185W, strain tfp1, hits give low values 0.925 | locus YDL192W, strain arf1, hits give low values 0.971 | locus YDR001C, strain nth1, hits give low values 1.01 | locus YDR069C, strain doa4, hits give low values 1.01 | locus YDR101C, strain arx1, hits give low values 0.957 | locus YDR137W, strain rgp1, hits give low values 0.927 | locus YDR150W, strain NUM1, hits give low values 0.99 | locus YDR159W, strain sac3, hits give low values 1.01 | locus YDR162C, strain NBP2, hits give low values 0.981 | locus YDR195W, strain ref2 0.997 | locus YDR297W, strain sur2, hits give low values 1.01 | locus YDR318W, strain mcm21, hits give low values 0.975 | locus YDR334W, strain swr1, hits give low values 1.01 | locus YDR335W, strain msn5, hits give low values 1.01 | locus YDR388W, hits give low values 0.991 | locus YDR392W, strain spt3, hits give low values 0.957 | locus YDR502C, strain sam2, hits give low values 1 | locus YEL003W, strain gim4, hits give low values 1 | locus YEL037C, strain rad23, hits give low values 1.01 | locus YEL061C, strain CIN8 (second series), hits give low values 1.01 | locus YEL061C, strain CIN8, hits give low values 0.988 | locus YER015W, strain faa2, hits give low values 0.991 | locus YER016W, strain bim1, hits give low values 0.946 | locus YER110C, hits give low values 0.997 | locus YER111C, strain swi4, hits give low values 1.01 | locus YER155C, strain BEM2 (second series), hits give low values 0.966 | locus YER155C, strain BEM2, hits give low values 1.01 | locus YER167W, strain BCK2, hits give low values 0.992 | locus YFR010W, strain ubp6, hits give low values 1.02 | locus YGL078C, strain dbp3, hits give low values 0.993 | locus YGL086W, strain mad1, hits give low values 0.993 | locus YGL167C, strain pmr1, hits give low values 1.02 | locus YGL173C, strain kem1, hits give low values 1.01 | locus YGL227W, strain vid30, hits give low values 1.01 | locus YGL240W, strain doc1, hits give low values 1.03 | locus YGL248W, strain PDE1, hits give low values 0.979 | locus YGL253W, strain hxk2, hits give low values 1.01 | locus YGR078C, strain PAC10, hits give low values 0.928 | locus YGR135W, strain pre9, hits give low values 0.987 | locus YGR229C, strain SMI1, hits give low values 0.947 | locus YGR252W, strain gcn5, hits give low values 1.11 | locus YHR013C, strain ard1, hits give low values 1.02 | locus YHR027C, strain rpn1, hits give low values 1.01 | locus YHR030C, strain SLT2, hits give low values 0.994 and 0.979 | locus YHR079C, strain IRE1 (second series), hits give low values 0.982 | locus YHR079C, strain IRE1, hits give low values 0.978 | locus YHR094C, strain hxt1, hits give low values 0.992 | locus YHR129C, strain ARP1, hits give low values 0.982 | locus YHR142W, strain chs7, hits give low values 1.05 | locus YHR200W, strain rpn10, hits give low values 0.97 | locus YIL066C, strain RNR3, hits give low values 0.948 | locus YIL073C, strain SPO22, hits give low values 0.945 | locus YIL125W, strain kgd1, hits give low values 0.989 | locus YIR030C, strain dcg1, hits give low values 1 | locus YJL092W, strain hpr5, hits give low values 1.01 | locus YJL095W, strain BCK1 (second series), hits give low values 1.02 | locus YJL095W, strain BCK1, hits give low values 0.899 and 0.972 | locus YJL115W, strain asf1, hits give low values 1.03 | locus YJL129C, strain trk1, hits give low values 1.04 | locus YJL134W, strain LCB3, hits give low values 0.992 | locus YJL154C, strain vps35, hits give low values 1.04 | locus YJL164C, strain tpk1, hits give low values 0.983 | locus YJL166W, strain qcr8, hits give low values 1.02 | locus YJL168C, strain set2, hits give low values 0.982 | locus YJL187C, strain SWE1 (second series), hits give low values 0.929 | locus YJR043C, strain POL32, hits give low values 0.923 | locus YJR066W, strain TOR1, hits give low values 0.913
